Our source for the Potency and outcome values is PubChem BioAssay (Tox21).

Experiment [1] concerns the target Androgen receptor (Homo sapiens) (UniProt P10275). Kind of experiment: qHTS assay to identify small molecule agonists of the androgen receptor (AR) signaling pathway in the presence of an antagonist (AID 1259381; calls by dose curve; also: nearly all actives have a fitted effect of over 15% in size). Summed up: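 Using human MDA-kb2 cells with an MMTV promoter–luciferase construct (AR and GR response elements), agonist activity is scored under 3.0uM nilutamide (final) co-treatment; 16hr incubation, 37C, luminescence readout via ONE-Glo.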
Background: In qHTS, concentration-response curves come from the screen itself.

Experiment [2] concerns the target Estrogen receptor (Homo sapiens) (UniProt P03372). Put plainly: qHTS assay to identify small molecule agonists of the estrogen receptor alpha (ER-alpha) signaling pathway in the presence of an antagonist (AID 1259383; calls by dose curve; also: top concentration of the series differs between compounds; nearly all actives have a fitted effect of over 15% in size). In short, it runs like this:
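Using VM7Luc4E2 cells seeded 24hr before treatment, antagonist ICI-182,780 (10.0nM final) was added, followed by compounds at 15 concentrations. Plates incubated 22hr; ONE-Glo luminescence quantified reporter activity.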

Experiment [3] can be described thus: qHTS assay to identify small molecule agonists of the estrogen receptor alpha (ER-alpha) signaling pathway in the presence of an antagonist - cell viability counter screen (AID 1259386).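 Also: cells exposed to compounds for 22 h at 37 °C before the viability read; nearly all actives have a fitted effect of over 30% in size.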 Also: potency is read from the fitted curve at half-maximal effect. Summed up: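 ICI-182,780 at 10.0nM final accompanies the compound titration (15 concentrations, 22hr, 37C) on VM7Luc4E2 cells. The CellTiter-Fluor fluorescence readout runs in the same wells as the luciferase assay.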

The target in experiment [4] is Progesterone receptor (Homo sapiens) (UniProt P06401). Kind of experiment: qHTS assay to identify small molecule antagonists of the progesterone receptor (PR) signaling pathway (AID 1346795; active = well fitted inhibition curve with a large enough effect in the signal ratio in the repeat runs, not every such curve was filed as active; the % refers to the signal ratio; also: potency is read from the fitted curve at half-maximal effect). In short, it runs like this: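 Stimulus R5020 at 1 nM final; cells HEK293T PR-UAS-bla; medium with 2% charcoal-stripped FBS; compound exposure 16 hr at 37C, 5% CO2; detection by FRET beta-lactamase substrate, 2 hr, room temperature.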
Chain of Progesterone receptor (Homo sapiens) (P06401 whole entry, looked up): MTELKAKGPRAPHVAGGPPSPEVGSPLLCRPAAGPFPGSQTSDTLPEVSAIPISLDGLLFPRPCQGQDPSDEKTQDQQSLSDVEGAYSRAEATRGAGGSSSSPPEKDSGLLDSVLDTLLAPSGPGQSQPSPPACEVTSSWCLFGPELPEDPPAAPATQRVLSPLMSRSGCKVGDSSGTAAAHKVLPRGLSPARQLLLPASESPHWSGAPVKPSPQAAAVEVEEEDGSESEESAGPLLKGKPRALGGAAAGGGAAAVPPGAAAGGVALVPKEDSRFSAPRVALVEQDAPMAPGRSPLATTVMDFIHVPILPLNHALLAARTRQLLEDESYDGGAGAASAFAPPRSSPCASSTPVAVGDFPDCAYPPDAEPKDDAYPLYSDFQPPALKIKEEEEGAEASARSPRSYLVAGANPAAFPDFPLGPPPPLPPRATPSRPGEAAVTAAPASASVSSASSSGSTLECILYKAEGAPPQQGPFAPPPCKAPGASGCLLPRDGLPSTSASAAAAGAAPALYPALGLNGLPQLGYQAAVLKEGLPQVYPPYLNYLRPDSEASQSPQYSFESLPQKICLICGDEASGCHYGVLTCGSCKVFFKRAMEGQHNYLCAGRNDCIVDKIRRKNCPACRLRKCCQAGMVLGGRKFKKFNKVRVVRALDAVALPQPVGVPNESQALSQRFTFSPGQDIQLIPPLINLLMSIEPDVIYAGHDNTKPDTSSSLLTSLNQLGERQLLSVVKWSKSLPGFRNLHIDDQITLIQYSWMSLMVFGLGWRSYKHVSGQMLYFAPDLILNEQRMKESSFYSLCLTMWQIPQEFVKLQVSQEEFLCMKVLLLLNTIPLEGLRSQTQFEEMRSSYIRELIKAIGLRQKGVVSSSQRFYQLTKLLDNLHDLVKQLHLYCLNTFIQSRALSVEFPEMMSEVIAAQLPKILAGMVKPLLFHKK

A short description of experiment [5]: qHTS assay to identify small molecule antagonists of the TGF-beta/Smad signaling pathway - cell viability counter screen (AID 1346824). Also: nearly all actives have a fitted effect of over 50% in size. In short, it runs like this:
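SBE-bla HEK 293T cells were plated overnight at 37 C, then given compounds in DMSO plus TGF-beta1 (added as 0.25 ng/mL solution) for 5 hr. After the bla read, CellTiter-Glo was added to the same wells and luminescence read after 30 min at room temperature.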

Experiment [6] in a line: qHTS assay to identify small molecule agonists of the TGF-beta/Smad signaling pathway - cell viability counter screen (AID 1346829). Also: top concentration of the series differs between compounds; nearly all actives have a fitted effect of over 45% in size. Summed up:
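Here the cytotoxicity of library compounds is measured in SBE-bla HEK 293T cells treated for 5 hr, using CellTiter-Glo added to wells already read for the beta-lactamase reporter.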

The nature of experiment [7]: qHTS assay to identify small molecule agonists of the TGF-beta/Smad signaling pathway (AID 1346859; active = well fitted activation curve with a large enough effect in the signal ratio in the repeat runs, not every such curve was filed as active; the % refers to the signal ratio; also: series mostly up to about 77 µM). In short, it runs like this:
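Screening used HEK 293T SBE-bla cells at 4,000/well. Test agents: 5 hr, 37 C. Detection: FRET substrate, 2 hr RT, then excitation 405 nm with emissions at 460 and 530 nm.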

Experiment [8] addresses Thyrotropin-releasing hormone receptor (Homo sapiens) (UniProt P34981). Kind of experiment: qHTS assay to identify small molecule agonists of the thyrotropin-releasing hormone receptor (TRHR) signaling pathway (AID 1346891; calls by dose curve; also: series mostly up to about 58 µM). Summed up: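 Readout was intracellular calcium fluorescence in TRHR-Hek293 cells. Cells were incubated 18 h, dye-loaded 2 h at 37 °C, and treated with compound in agonist mode.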

Experiment [9] in a line: Caspase-3/7 induction in HepG2 cells by small molecules, qHTS assay (AID 1346978). Also: nearly all actives have a fitted effect of over 15% in size. Summed up: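 Wild-type HepG2 cells (2,000/well) were settled 5 h at 37 C, 5% CO2, then exposed to compounds in DMSO for 17 h. Caspase-3/7 activity was read by luminescence 30 min after adding Caspase-Glo 3/7 reagent at room temperature.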
Experiment [10] in a line: qHTS assay to identify small molecule antagonists of the estrogen receptor beta (ER-beta) signaling pathway - cell viability counter screen (AID 1259382). Also: nearly all actives have a fitted effect of over 55% in size. Also: potency is read from the fitted curve at half-maximal effect. Summed up: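 Agonist-stimulated (1nM E2) ER-beta-UAS-bla HEK293T cells are incubated with library compounds for 16 hr at 37C. Cell viability is then assessed in the reporter-assay wells by adding CellTiter-Glo and reading luminescence after 30 min.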

Experiment [11] in a line: qHTS assay to identify small molecule agonists or antagonists of the thyroid stimulating hormone receptor (TSHR) signaling pathway - wild type cell line counter screen (AID 1259384; calls by dose curve). Summed up: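 Wild-type HEK293 cells were plated 18 h at 37 C/5% CO2, pin-dosed with compound plus Ro20-1724 medium, held 30 min at room temperature, then given cAMP-d2 and anti-cAMP-cryptate; fluorescence was read after 1 h. Fifteen concentrations, triplicate.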

In experiment [12] the target is Thyrotropin receptor (Homo sapiens) (UniProt P16473). Kind of experiment: qHTS assay to identify small molecule antagonists of the thyroid stimulating hormone receptor (TSHR) signaling pathway (AID 1259385; calls by dose curve; also: nearly all actives have a fitted effect of over 20% in size; also: potency is read from the fitted curve at half-maximal effect). Summed up: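 TSHR-HEK293 cells were plated and held 18 h at 37C/5% CO2, then given compound plus Ro20-1724 and stimulated with TSH at 1.5 ng/mL final. After 30 min at room temperature, cAMP was detected with cAMP-d2/anti-cAMP-cryptate (1 h) by fluorescence.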
Chain of Thyrotropin receptor (Homo sapiens) (P16473 whole entry, looked up): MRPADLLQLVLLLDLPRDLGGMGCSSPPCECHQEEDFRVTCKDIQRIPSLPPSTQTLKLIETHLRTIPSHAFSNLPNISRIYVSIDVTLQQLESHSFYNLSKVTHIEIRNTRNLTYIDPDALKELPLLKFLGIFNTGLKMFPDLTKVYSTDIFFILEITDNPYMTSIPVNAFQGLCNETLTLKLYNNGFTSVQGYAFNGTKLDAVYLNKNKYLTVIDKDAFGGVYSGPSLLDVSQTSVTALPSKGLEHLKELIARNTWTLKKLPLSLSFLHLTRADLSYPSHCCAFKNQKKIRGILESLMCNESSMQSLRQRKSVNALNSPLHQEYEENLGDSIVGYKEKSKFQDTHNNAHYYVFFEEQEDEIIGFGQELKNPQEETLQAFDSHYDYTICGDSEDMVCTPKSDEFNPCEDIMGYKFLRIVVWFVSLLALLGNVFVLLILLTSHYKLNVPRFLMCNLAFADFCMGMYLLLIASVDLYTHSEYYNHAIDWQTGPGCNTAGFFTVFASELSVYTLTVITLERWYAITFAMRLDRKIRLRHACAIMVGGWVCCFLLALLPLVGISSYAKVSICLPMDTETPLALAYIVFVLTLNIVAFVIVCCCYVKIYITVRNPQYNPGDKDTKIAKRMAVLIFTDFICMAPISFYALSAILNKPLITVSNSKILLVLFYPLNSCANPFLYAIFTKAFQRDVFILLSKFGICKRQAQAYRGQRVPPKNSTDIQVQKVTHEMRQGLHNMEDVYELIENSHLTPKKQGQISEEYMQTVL

Experiment [13] can be described thus: qHTS assay to identify small molecule antagonists of the progesterone receptor (PR) signaling pathway - cell viability counter screen (AID 1346798). Also: nearly all actives have a fitted effect of over 50% in size. Also: potency is read from the fitted curve at half-maximal effect. In short, it runs like this:
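In the same plates used for the beta-lactamase readout, cell viability of compound- and R5020-treated PR-UAS-bla HEK293T cells (16 hr, 37C) was assessed by CellTiter-Glo luminescence.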

In experiment [14] the target is Progesterone receptor (Homo sapiens) (UniProt P06401). Kind of experiment: qHTS assay to identify small molecule agonists of the progesterone receptor (PR) signaling pathway (AID 1346784; calls by dose curve; also: nearly all actives have a fitted effect of over 30% in size). Summed up: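 Reporter assay, GripTite PR-UAS-bla HEK 293T cells: 16 hr exposure to DMSO-dissolved compounds at 37C, 5% CO2, in steroid-depleted (2% charcoal-stripped FBS) medium; beta-lactamase measured by FRET fluorescence.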

The nature of experiment [15]: qHTS assay to identify small molecule agonists of the progesterone receptor (PR) signaling pathway - cell viability counter screen (AID 1346799; calls by dose curve; also: nearly all actives have a fitted effect of over 45% in size; also: potency is read from the fitted curve at half-maximal effect). Summed up: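 Multiplexed viability read: CellTiter-Glo luminescence, 30 min RT, following LiveBLAzer FRET measurement on PR-UAS-bla HEK293T cells exposed to compounds 16 hr.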
A short description of experiment [16]: qHTS assay to identify small molecule agonists of the androgen receptor (AR) signaling pathway in the presence of an antagonist - cell viability counter screen (AID 1259379). Also: potency is read from the fitted curve at half-maximal effect; nearly all actives have a fitted effect of over 25% in size. In short, it runs like this: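 A CellTiter-Fluor read-out measured viability of MDA-kb2 reporter cells (MMTV promoter with AR and GR response elements). Treatment: nilutamide 3.0uM final with compounds at 15 concentrations, 16 hr, 37C, 0% CO2.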

Experiment [17] can be described thus: Human pregnane X receptor (PXR) small molecule agonists, qHTS cell viability counter screen (AID 1346977). Also: nearly all actives have a fitted effect of over 50% in size. Summed up:
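In each well, the PXR reporter HepG2 line was checked for viability: CellTiter-Fluor reagent added 23hr post-dosing, fluorescence read after 1hr incubation at 37C.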

Experiment [18] is described as follows: qHTS assay to identify small molecule agonists of the estrogen receptor beta (ER-beta) signaling pathway - cell viability counter screen (AID 1259380). Also: nearly all actives have a fitted effect of over 30% in size. Also: potency is read from the fitted curve at half-maximal effect. In short, it runs like this: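 Cells used were ER-beta-UAS-bla HEK293T in medium with 2% charcoal-stripped FBS. They were treated for 16 hr at 37C. Viability came from CellTiter-Glo luminescence.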
Experiment [19] deals with Thyrotropin-releasing hormone receptor (Homo sapiens) (UniProt P34981). Put plainly: qHTS assay to identify small molecule antagonists of the thyrotropin-releasing hormone receptor (TRHR) signaling pathway (AID 1346877; active = well fitted inhibition curve with a large enough effect in the repeat runs, not every such curve was filed as active; also: series mostly up to about 51 µM). Summed up: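 Screening used HEK293 cells engineered with TRHR, with a brief 5 min room-temperature compound exposure preceding addition of TRH to 1 nM. The read-out was kinetic calcium-dye fluorescence, concentration-response from 15 doses in triplicate.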
Chain of Thyrotropin-releasing hormone receptor (Homo sapiens) (P34981 whole entry, looked up): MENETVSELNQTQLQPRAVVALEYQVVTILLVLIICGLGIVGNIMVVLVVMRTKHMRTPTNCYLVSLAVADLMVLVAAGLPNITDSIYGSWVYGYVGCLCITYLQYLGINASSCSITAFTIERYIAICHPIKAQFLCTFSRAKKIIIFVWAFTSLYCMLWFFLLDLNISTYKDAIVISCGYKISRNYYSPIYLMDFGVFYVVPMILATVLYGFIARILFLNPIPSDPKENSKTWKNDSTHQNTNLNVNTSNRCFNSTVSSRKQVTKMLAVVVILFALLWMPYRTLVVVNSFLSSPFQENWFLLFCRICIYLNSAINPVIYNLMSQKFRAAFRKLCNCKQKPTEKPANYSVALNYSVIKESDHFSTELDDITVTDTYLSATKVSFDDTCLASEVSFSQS

Results filed as inconclusive are left out. Active and inactive are the calls of the source. Unless noted, calls follow the shape of the dose curve; as a rule, active = well fitted curve in the direction sought with a large enough effect in the repeat runs; inconclusive = weak or mixed curves; inactive = no such curve, though single readings can be large; an effect the other way counts as inactive or inconclusive.

Chain of Androgen receptor (Homo sapiens) (P10275 whole entry, looked up): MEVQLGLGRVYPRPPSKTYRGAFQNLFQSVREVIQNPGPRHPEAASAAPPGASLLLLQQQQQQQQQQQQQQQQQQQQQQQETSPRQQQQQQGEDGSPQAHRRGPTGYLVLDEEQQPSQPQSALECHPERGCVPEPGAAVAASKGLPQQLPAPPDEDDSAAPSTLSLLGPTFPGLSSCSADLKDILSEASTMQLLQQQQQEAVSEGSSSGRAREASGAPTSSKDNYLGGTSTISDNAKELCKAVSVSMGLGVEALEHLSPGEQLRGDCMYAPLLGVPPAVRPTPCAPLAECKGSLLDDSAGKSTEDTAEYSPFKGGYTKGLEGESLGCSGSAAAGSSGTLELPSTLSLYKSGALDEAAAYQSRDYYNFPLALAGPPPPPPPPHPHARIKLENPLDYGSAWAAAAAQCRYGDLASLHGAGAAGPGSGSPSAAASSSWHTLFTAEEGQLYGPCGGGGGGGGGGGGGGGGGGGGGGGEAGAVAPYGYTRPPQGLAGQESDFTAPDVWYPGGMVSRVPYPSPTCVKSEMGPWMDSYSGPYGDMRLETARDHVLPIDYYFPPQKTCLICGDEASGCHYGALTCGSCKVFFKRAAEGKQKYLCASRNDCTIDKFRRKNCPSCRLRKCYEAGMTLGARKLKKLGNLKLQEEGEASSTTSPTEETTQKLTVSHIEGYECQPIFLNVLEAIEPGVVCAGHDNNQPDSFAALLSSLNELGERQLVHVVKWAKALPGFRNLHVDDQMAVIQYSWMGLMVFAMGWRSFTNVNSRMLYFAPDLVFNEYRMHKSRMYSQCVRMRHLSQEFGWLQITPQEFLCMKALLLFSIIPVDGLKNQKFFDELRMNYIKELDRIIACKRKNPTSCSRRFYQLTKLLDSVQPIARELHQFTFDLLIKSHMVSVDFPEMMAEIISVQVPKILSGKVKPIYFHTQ
Chain of Estrogen receptor (Homo sapiens) (P03372 whole entry, looked up): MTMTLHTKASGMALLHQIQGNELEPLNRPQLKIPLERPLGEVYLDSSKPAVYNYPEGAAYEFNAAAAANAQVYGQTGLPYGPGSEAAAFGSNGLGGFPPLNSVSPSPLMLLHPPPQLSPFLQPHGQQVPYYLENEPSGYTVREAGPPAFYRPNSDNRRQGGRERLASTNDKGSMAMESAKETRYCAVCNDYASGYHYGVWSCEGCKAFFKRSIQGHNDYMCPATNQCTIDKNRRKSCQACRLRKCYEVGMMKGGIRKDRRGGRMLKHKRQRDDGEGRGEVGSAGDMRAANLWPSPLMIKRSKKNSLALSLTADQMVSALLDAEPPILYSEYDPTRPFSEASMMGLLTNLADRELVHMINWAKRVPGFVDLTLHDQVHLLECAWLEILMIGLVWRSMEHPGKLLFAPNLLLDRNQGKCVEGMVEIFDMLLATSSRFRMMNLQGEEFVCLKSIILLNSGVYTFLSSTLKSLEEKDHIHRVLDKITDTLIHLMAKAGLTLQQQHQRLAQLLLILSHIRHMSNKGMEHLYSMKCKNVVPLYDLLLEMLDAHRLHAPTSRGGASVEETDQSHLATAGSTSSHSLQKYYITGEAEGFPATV

For `Oc1c(Br)c(Br)c(Br)c(Br)c1Br`, the Potency result in experiment [1], in [2], in experiment [3], in experiment [5], in experiment [6] and in [8] was “inactive” throughout. The Potency entry in [9] was “inactive”. The Potency in experiment [4] is 27.5 µM (active). Further, the result in experiment [7] was inactive.
As for `Oc1c(Cl)c(Cl)cc(Cl)c1Cl`, the Potency entry in experiment [1], in experiment [10], in [2], in experiment [12], in experiment [3] and in experiment [13] was “inactive” throughout. Besides, the Potency entry in [5], in experiment [6], in experiment [8] and in [9] was “inactive” throughout. The result in [11] and in experiment [7] was inactive.
As for `Nc1ccc(Cl)cc1C(=O)c1ccccc1`, the Potency result in experiment [2], in experiment [12], in [14], in [13], in [15] and in [5] was “inactive” in each case. Also, the Potency result in experiment [6] and in experiment [9] was “inactive” each time. For the same molecule, the outcome in experiment [11] and in experiment [7] was inactive. Also, in experiment [4], the Potency is 17.2 µM (active).
Take `O=c1ssc(Cl)c1Cl`: in experiment [16], the Potency is 68.6 µM (active). The Potency entry in experiment [2], in [3], in experiment [13], in [15], in [6] and in [17] was “inactive” each time. Moreover, the Potency entry in experiment [9] was “inactive”. In experiment [7], the molecule was classed as inactive.
As for `Cc1cc(C(C)(C)c2cc(C)c(O)c(C)c2)cc(C)c1O`, the Potency was 52.7 µM (active) in [18], 26.4 µM (active) in experiment [10], 41.8 µM (active) in experiment [13] and 59.1 µM (active) in experiment [15]. The Potency result in experiment [1], in [12], in experiment [3], in experiment [5] and in [8] was “inactive” each time. In addition, the outcome in experiment [11] was inactive.
As to `Clc1ccc(CO/N=C(\Cn2ccnc2)c2ccc(Cl)cc2Cl)c(Cl)c1`, the Potency was 29.8 µM (active) in [18]; 29.8 µM (active) in experiment [10]; 26.6 µM (active) in experiment [12]; 21.1 µM (active) in experiment [13]; 15 µM (active) in experiment [15]. Moreover, the result in experiment [11] and in experiment [7] was inactive. Further, the Potency result in [5], in experiment [6], in experiment [19] and in [8] was “inactive” each time.
Regarding `N#CCCC(Br)(C#N)CBr` (stereo unspecified), the Potency in [18] is 43.3 µM (active); in [12] it was 54.5 µM (active). The Potency entry in [2], in experiment [15], in experiment [5], in experiment [6], in experiment [8] and in experiment [9] was “inactive” in each case. Besides, the molecule was classed as inactive in [11] and in experiment [7].
As to `Nc1ccc([N+](=O)[O-])cc1Cl`, the Potency entry in experiment [18], in experiment [1], in experiment [10], in experiment [2], in experiment [12] and in [14] was “inactive” throughout. The Potency result in experiment [13], in experiment [5], in [6] and in experiment [9] was “inactive” each time. The outcome in [11] and in [7] was inactive. The Potency in [3] and in experiment [4] was 54.5 µM (active) throughout.
